Measurements as given in PubChem BioAssay (NCI).
This is part of a sample that, as a whole, favours compounds with a hit. Of some 83,000 tested, about 20% had one in any assay.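 96-well plates, one dose, 48 hours. Percent growth reported; active if below 10.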 Unmarked numbers belong to inactive results. The source made the active and inactive calls.

Tests used:
Assay in all cases: NCI-60 one-dose screen, 48 h (100 = growth as untreated, 0 = no growth, -100 = all killed)
Conditions in all cases: 10 µM unless noted
NCI-H23 lung = test system: NCI-H23 lung
NCI-H322M lung = test system: NCI-H322M lung
HOP-62 NSCLC = test system: HOP-62 NSCLC
NCI-H460 lung = test system: NCI-H460 lung
HOP-92 NSCLC = test system: HOP-92 NSCLC
NCI-H522 lung = test system: NCI-H522 lung
A549/ATCC NSCLC = test system: A549/ATCC NSCLC
786-0 renal = test system: 786-0 renal
DU-145 prostate = test system: DU-145 prostate
K-562 leukemia = test system: K-562 leukemia
MALME-3M melanoma = test system: MALME-3M melanoma
MDA-MB-231 breast = test system: MDA-MB-231 breast
RXF 393 renal = test system: RXF 393 renal
SF-268 CNS = test system: SF-268 CNS
SF-295 CNS = test system: SF-295 CNS
SF-539 CNS = test system: SF-539 CNS
UACC-257 melanoma = test system: UACC-257 melanoma
M14 melanoma = test system: M14 melanoma
HCT-15 colon = test system: HCT-15 colon
COLO 205 colon = test system: COLO 205 colon

SMILES | growth (NCI-H23 lung) | growth (NCI-H322M lung) | growth (HOP-62 NSCLC) | growth (NCI-H460 lung) | growth (HOP-92 NSCLC) | growth (NCI-H522 lung) | growth (A549/ATCC NSCLC) | growth (786-0 renal) | growth (DU-145 prostate) | growth (K-562 leukemia) | growth (MALME-3M melanoma) | growth (MDA-MB-231 breast) | growth (RXF 393 renal) | growth (SF-268 CNS) | growth (SF-295 CNS) | growth (SF-539 CNS) | growth (UACC-257 melanoma) | growth (M14 melanoma) | growth (HCT-15 colon) | growth (COLO 205 colon)
CCCN1CCN(c2ccc3nc(-c4ccc5nc(-c6cc(OC)ccc6OC)[nH]c5c4)[nH]c3c2)CC1 | 103% | 115% | 117% | 100% | 110% | 113% | 115% | 101% | 114% | -45.3% (active) | 139% | 107% | 93.3% | 106% | 104% | 96.2% | 110% | 111% | 62.1% | –
O=C(Cn1cc(COc2ncnc3c2cnn3-c2ccccc2)nn1)Nc1cccc2ccccc12 | 89% | 93.2% | 90.5% | 93.7% | 82.3% | 81.1% | 92.3% | 103% | 97.9% | 94.6% | 93.6% | 95% | 94.8% | 92.6% | 99.4% | 90% | 95.9% | 105% | 96.9% | –
COc1cccc2c(=O)c3c(sc12)c(NCCCNCCO)nc1ccccc13 | 63.1% | 53.4% | 44.4% | -75.1% (active) | 10.2% | 60.9% | 34.5% | 56.3% | 41.4% | -46.9% (active) | 81.2% | 23.9% | 44.5% | 48.2% | 73% | 64.9% | 84.5% | 41.9% | 25.6% | –
COc1ccc(-c2c(-c3ccc(OC)c(O)c3)cnc3ncnn23)cc1 | 99.9% | 106% | 111% | 108% | 95.1% | 96% | 100% | 103% | 105% | – | 111% | 102% | – | 101% | 102% | 98.6% | 105% | 106% | 100% | 126%
O=C(/C=C/c1ccc(F)cc1)c1ccc(Nc2nc(NCCO)nc(Nc3ccc(Cl)cc3)n2)cc1 | 89.1% | 93.1% | 80.8% | 61.6% | 87.8% | 81.1% | 51.1% | 69.8% | 84.6% | 45.4% | 96.6% | 71.9% | 51.2% | 71.9% | 91% | 74.4% | 99.5% | 83.3% | 26.7% | –
CCOc1ccc(Nc2ccnc3cc(Cl)ccc23)cc1 | -3.27% (active) | -0.617% (active) | 24.5% | 5.71% (active) | -25% (active) | -35.4% (active) | 1.55% (active) | 19.1% | – | 9.05% (active) | -25.2% (active) | -31.6% (active) | 3.65% (active) | 22.7% | -53% (active) | 24.4% | -33.6% (active) | 14.7% | 17.2% | -91.1% (active)
O=c1c2cc(F)ccc2sc2c(Nc3ccncc3)nc3ccccc3c12 | 45.9% | 81.4% | 34.7% | -76.7% (active) | 54.5% | 5.65% (active) | -43.8% (active) | -79.8% (active) | 4.28% (active) | -47.1% (active) | 22% | -89.7% (active) | -42% (active) | -10.4% (active) | 101% | 70.8% | 113% | -27.2% (active) | -70.5% (active) | –
O=C(NCc1ccco1)C1CN(c2ccc(Cl)cc2)N(c2ccc(Cl)cc2)C1=O (stereo not drawn) | 59.5% | 68.2% | 48.6% | 14.4% | 78.1% | 39.3% | 40.1% | 37.6% | 70.1% | 17.9% | 37.2% | 59.1% | 58.2% | 50.9% | 30.1% | 49.4% | 69.1% | 32.1% | 28.4% | –
Cc1cccc2c(=O)c3c(sc12)c(NCCCNCCO)nc1ccccc13 | 55% | 63.3% | 41.6% | 19.3% | 29.4% | 58.6% | 39.4% | 52.8% | 35% | -51.3% (active) | 26.9% | -1.61% (active) | 43.3% | 52.1% | 74.7% | 59.4% | 91.6% | 35.1% | 0.41% (active) | –
O=C1C(=O)c2c(ccc3ccccc23)-c2ccccc21 | -48.4% (active) | 50.5% | 9.44% (active) | 3.58% (active) | -20.6% (active) | -77.4% (active) | 24.1% | -6.68% (active) | – | 8.29% (active) | -83.8% (active) | -7.61% (active) | 22% | 1.97% (active) | 109% | -53.5% (active) | -37.4% (active) | -44.6% (active) | -27.6% (active) | 52%
CNCCNc1nc2ccccc2c2c(=O)c3cc(OC)ccc3sc12 | 69.6% | 38.8% | 41.2% | -72.2% (active) | 23.9% | 9.6% (active) | 24.6% | 10.7% | -25.6% (active) | -34% (active) | 67.1% | 1.79% (active) | 42.4% | 38.7% | 87.3% | 60% | 73.1% | -62.5% (active) | -31.8% (active) | –
COc1cc(/C=C/C(=O)c2ccc(Cl)cc2)cc(CN2CCCCC2)c1O | 92.6% | 91.6% | 94.7% | 94.3% | 75.5% | 77.2% | 94.6% | 91.6% | 103% | 70.4% | 82.2% | 83.2% | 97.6% | 91.1% | 97.9% | 92.1% | 92.3% | 91.4% | 69.8% | –
COc1cc2nc(NC3CCCC3)nc(NC3CCN(C(C)C)CC3)c2cc1OC | 88.7% | 100% | 89.3% | 71.8% | 47.8% | 62.6% | 75.7% | 80.7% | 74.8% | -4.9% (active) | 76.4% | 24.8% | 18% | 88.7% | 96.5% | 59.6% | 79.9% | -80.4% (active) | 79.2% | –
COC(=O)c1c2c(c(C)[n+]([O-])c1C)C(=O)C(NCc1ccc(F)c(F)c1)=CC2=O | -5.8% (active) | 13.4% | 33.1% | 4.7% (active) | 51.1% | 22% | 8.81% (active) | 48.2% | 42% | 18.4% | -70.8% (active) | -2.52% (active) | 32.2% | 12% | 18.2% | 2.45% (active) | -30% (active) | 4.33% (active) | 6.07% (active) | –
O=c1oc2ccc(Br)cc2c(=O)n1-c1ccc(Br)cc1F | -38.4% (active) | 2.56% (active) | -4.63% (active) | 1.55% (active) | -13.7% (active) | 6.36% (active) | 13% | 1.72% (active) | 13.8% | 8.3% (active) | -28.4% (active) | -27.2% (active) | -11.5% (active) | 12% | -73.6% (active) | -3.2% (active) | -15.1% (active) | -12.4% (active) | 2.53% (active) | –
O=C(CN1C=NC2C(N3CCOCC3)=NC=NC21)c1cccc2ccccc12 (stereo not drawn) | 103% | 98.8% | 99.2% | 103% | 90.2% | 90.2% | – | 101% | 105% | 107% | 114% | 88.1% | 100% | 84.7% | 102% | 98.9% | 101% | 105% | 95.8% | 119%
